Source: PubChem BioAssay

Experiments:
[1] = target: Tumor necrosis factor receptor superfamily member 10B (Homo sapiens) (UniProt O14763); experiment: viability loss of caspase-8 NB7 cells with TRAIL – with/without TRAIL, luminescence panel, confirmation (AID 651596); settings: NB7 neuroblastoma + caspase-8, TRAIL sensitization, NB7 Caspase-8, with TRAIL, mean of runs, at 10 µM, stronger effect = higher value
[2] = as above; settings: NB7 neuroblastoma + caspase-8, without TRAIL, NB7 Caspase-8, without TRAIL, mean of runs, at 10 µM

Chain of Tumor necrosis factor receptor superfamily member 10B (Homo sapiens) (O14763 whole entry, looked up): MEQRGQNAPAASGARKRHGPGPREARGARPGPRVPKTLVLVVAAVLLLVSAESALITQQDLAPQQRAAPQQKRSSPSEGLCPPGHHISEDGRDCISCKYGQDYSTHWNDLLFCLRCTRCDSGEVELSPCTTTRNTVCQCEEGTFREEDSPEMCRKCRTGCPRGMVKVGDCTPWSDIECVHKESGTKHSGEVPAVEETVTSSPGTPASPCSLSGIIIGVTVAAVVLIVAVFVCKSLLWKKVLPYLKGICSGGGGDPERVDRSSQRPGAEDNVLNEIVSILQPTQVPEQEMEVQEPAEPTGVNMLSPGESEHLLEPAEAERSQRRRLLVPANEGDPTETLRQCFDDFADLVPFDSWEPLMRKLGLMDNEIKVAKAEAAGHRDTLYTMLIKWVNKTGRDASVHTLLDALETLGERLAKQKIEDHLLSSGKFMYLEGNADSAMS

Structure (SMILES)	activity [1]	activity [2]
COc1cccc(NC(=O)Nc2ccc3c(c2)nc(C)n3C)c1	83.7%	82.8%
O=C(Nc1cccc(Cl)c1)c1nc[nH]c1C(=O)NCCCNC(=O)c1[nH]cnc1C(=O)Nc1cccc(Cl)c1	45.5%	77.4%
C=CCOc1ccc(/C=C/C(C)=N\O)cc1	57.2%	71.7%
CCOc1ccc(-c2cc(C(=O)N/N=C(\C)c3cccnc3)c3ccccc3n2)cc1	74%	69.6%
Cc1ccc2nc(-c3ccccn3)[nH]c2c1	81%	83.9%
Cc1nc(=S)c2c([nH]1)-c1ccccc1CC21CCCCC1	92%	76.4%
CCC(C)c1ccc(-c2cc(C(=O)OCC(=O)Nc3cc(C)on3)c3ccccc3n2)cc1 (stereo unspecified)	85.1%	85.7%
O=C(/C=C/Nc1ccccc1C(F)(F)F)c1ccco1	97.2%	99.3%
Cc1ccc2nc(-c3ccccc3)nn2c1	83.9%	80.3%
CC1(C)CC(=O)C=C(c2ccc(-c3ccc4[nH]ccc4c3)cc2)C1=O	67.8%	64.4%
Cc1cccc(NC(=O)c2ccc3c(c2)OCCO3)c1	85%	83.5%
CN=c1scc(-c2ccccc2F)n1/N=C(\C)c1cccnc1	54.9%	51.2%
CC(C)CC(NC(=O)c1ccc(Cl)cc1)C(=O)OCC(=O)c1ccc2c(c1)NC(=O)CO2 (stereo unspecified)	71.7%	97.4%
Fc1ccc(-n2nnc(-c3cnc4ccccc4c3)n2)cc1	70.8%	63.9%
CCC(=O)Nc1ccc2oc(-c3cccc(C)c3)nc2c1	57.2%	55.7%
Cc1ccc(NC(=O)c2ccc(C)cc2)cc1	64.9%	63.8%
COc1ccccc1NC(=O)Nc1ccc2c(c1)nnn2C	20.6%	7.6%
CCOc1ccc(C(=O)Nc2cc(C)on2)cc1	64.9%	61.7%
Cc1ccc(/C=N/Nc2ccc3ccccc3n2)o1	55.2%	45.1%
Cc1ccc(-c2nn(CC(=O)NCc3cc(-c4nn(C)c(=O)c5ccccc45)ccc3C)c(=O)c3ccccc23)cc1	90.9%	35.5%
COc1ccc(/C=C/C(=O)c2c(O)cc(C)oc2=O)c(OC)c1	91.1%	92.5%
FC(F)(F)c1cc(Cl)c2nc(-c3ccccc3)cn2c1	65%	76.1%
COc1ccc(-c2cc3ccccc3cn2)cc1	57.4%	54.3%
COn1c(SC2CCCCC2)nc2ccccc2c1=O	60.3%	60.1%
O=C(CC1SC(=Nc2ccccc2F)N(CCN2CCOCC2)C1=O)Nc1ccc(F)cc1F (stereo unspecified)	-3.85%	-7.28%
CCC(C)c1ccc(O)c(/C=N/O)c1 (stereo unspecified)	38%	56.6%

Structure (SMILES)	activity [1]	activity [2]
O=C(NCc1ccccc1)c1c(Cl)nc(Cl)c(Cl)c1Cl	99.8%	99.9%
CC(C)(C)c1ccc(C(=O)O/N=C(\N)Cc2cccs2)cc1	98.6%	77.5%
COc1ccc2cc3cc(C(=O)N4CCCCCC4)oc3nc2c1	45.1%	41.9%
Cc1nc2c(ccc3nc(NC(=O)c4ccc5c(c4)OCCO5)sc32)s1	82.8%	84.3%
COc1ccc2oc(-c3ccccc3)cc(=O)c2c1	76.1%	78%
COc1ccc(C(=O)Nc2ccc(C)cn2)c(OC)c1	95.3%	95.2%
COc1ccc(Oc2c(Cl)cnn(-c3ccc(C)cc3)c2=O)cc1	96.9%	89.9%
O=C(/C=C/c1ccc2c(c1)OCO2)Nc1cccnc1	71.1%	76.2%
O=C(/C=C/Nc1ccc(F)cc1)c1cccs1	69.7%	65%
CC(=O)Nc1sc(C)c(C)c1C(=O)OCC(=O)N(CC(C)C)c1c(N)n(Cc2ccccc2)c(=O)[nH]c1=O	97.5%	98.9%
Cc1ccc(Nc2nc(N)c3ccccc3n2)cc1C	83%	78%
O=C(COC(=O)c1ccccc1C(=O)c1ccc(Cl)c([N+](=O)[O-])c1)NC1CC1	98.7%	99.3%
Cc1ccc(C(C)C)c(OCC(=O)Nc2ccc3c(c2)nc(CCN2CCCCC2)n3C)c1	7.92%	39.4%
CN(C)c1ccc(-c2nc3ccccc3c(=O)[nH]2)cc1	91.9%	92.5%
COc1ccc(C=Cc2ccc3ccccc3n2)c(OC)c1	79.1%	68.5%
CN1CCN(Cc2nc3ccccc3c(=O)n2Cc2nc(-c3ccc4ccccc4c3)cs2)CC1	67.3%	91.5%
O=C(N/N=C1\CCc2ccccc21)c1ccccc1O	53.7%	62.4%
O=C1C(=Cc2ccc(Cl)cc2)CCc2ccccc21	85.8%	78.7%
CCC1CCCCN1Cc1nc(Cc2ccccc2Cl)no1 (stereo unspecified)	-9.55%	-33.1%
C#CC(=O)N(c1ccc(OC)cc1OC)C(C(=O)NC1CCCC1)c1cccs1 (stereo unspecified)	99%	99.6%
Cc1cccc(NC(=S)NC(=O)c2oc3ccccc3c2C)n1	70%	60.1%
CCn1nnc(NC(=O)c2ccc(C(C)(C)C)cc2)n1	69.1%	75.2%
Cc1ccc(NC(=O)C(=O)Nc2ccccn2)cc1	75.7%	71.7%
Clc1ccccc1-c1nnc(-c2ccc3c(c2)OCO3)o1	53.9%	50.7%
COc1ccc(C=C2CCc3ccccc3C2=O)cc1	90.9%	91.4%
COc1ccc(C(=O)O/N=C(\N)c2ccccc2Cl)cc1OC	95.7%	92.8%

Structure (SMILES)	activity [1]	activity [2]
COc1cc2c(cc1NC(=O)c1cccc([N+](=O)[O-])c1)oc1ccccc12	-1.55%	-9.4%
O=C(Nc1nc2ccccc2[nH]1)C12CC3CC(CC(C3)C1)C2	66.2%	65.7%
Cc1ccc(Nc2nc(N)nc(CCl)n2)c(C)c1	98.9%	98.6%
COc1ccccc1NC(=O)c1nc(S(=O)(=O)Cc2ccccc2)ncc1Cl	90.7%	99.2%
CCOc1ccc2nc(NC(=O)CN3CCC(n4nnc5cc(C(F)(F)F)ccc54)CC3)sc2c1	69%	66.9%
CCOc1ccc(-c2nc(-c3cccnc3)no2)cc1	53.3%	51.5%
O=C(Nc1ccc2c(c1)OCCO2)Nc1ccc2c(c1)OCO2	81.4%	79.5%
CCOC(=O)c1sc2nc(-c3ccccc3)ccc2c1N	76.1%	66.1%
CCn1cc(Cl)c(C(=O)Nc2ccc3c(c2)OCCO3)n1	39.5%	34.1%
CC1(C)N=C(N)N=C(N)N1c1ccc(OCCCOc2ccccc2)c(Cl)c1	59.8%	64.1%
COc1cc(/C=N/Nc2nn3cnnc3c3ccccc23)cc(OC)c1OC	73.9%	76.2%
CN(C)c1ncnc2c1ncn2C1OC(CO)C(O)C1O (stereo unspecified)	57.1%	45.3%
Cc1ccc(OCC(=O)Nc2ccccc2C(N)=O)cc1	66.8%	68.1%
O=C(NCc1cc(C(F)(F)F)ccc1Cl)c1cccc2c1C(=O)c1ccc(N3CCC(N4CCCCC4)CC3)cc1S2(=O)=O	93%	93.6%
COc1ccc2cc(-c3ccccc3)ncc2c1	63.8%	63.7%
CCC(C)c1ccc2oc(-c3ccc(NC(=O)Cn4cnc5c(=O)n(C)c(=O)n(C)c54)cc3)nc2c1 (stereo unspecified)	85.3%	66.9%
CCOC(=O)c1cc2c(C)n(-c3ccc(C)cc3)c(C)c2ccc1=O	74.9%	63.9%
CC(C)c1ccc(NC(=O)Nc2nc(C(N)CCc3ccccc3)cs2)cc1 (stereo unspecified)	86.8%	98.2%
CC1CCC(C(C)C)C(OC(=O)Cn2c(-c3ccccc3)[n+](C)c3ccccc32)C1 (stereo unspecified)	70.2%	61.2%
Fc1cccc2sc(Nc3nc4cc5c(cc4s3)OCCO5)nc12	40.2%	28.4%
c1ccc(-c2cc3cc4c(cc3cn2)OCO4)cc1	43.8%	29%
NNc1nc(-c2ccccc2)nc2sc3c(c12)CCCC3	57.2%	54.4%
COCCn1c(C)cc(C(=O)COC(=O)c2n[nH]c3ccccc23)c1C	88.7%	86.9%
C#CCSc1nnc(-c2ccc(C)cc2)o1	97.6%	93.2%
Cc1cc(Br)c(OCc2ccc(C(=O)N/N=C/c3ccc[nH]3)cc2)c(Br)c1	72.8%	86.5%
Cc1cc(C)c(C)c(S(=O)(=O)N2CCN(CC(=O)c3c(N)n(Cc4ccccc4)c(=O)n(C)c3=O)CC2)c1C	76.3%	79.4%
